# Measured values taken from PubChem BioAssay.
# Activity calls are given as the source filed them. Unless noted, the rule behind the calls is not given here.
# How the values were obtained:
# [1] = A549 cell viability effects, profiling panel, calcein-AM fluorescence, 48 h, basal (AID 1162); details: higher = more signal; note: test concentration not given here
# [2] = adipocyte viability effects, profiling panel, cell-based, 3T3-L1 adipocytes, calcein-AM fluorescence, 48 h, basal (AID 1163); details: 3T3-L1 adipocytes viability, higher = more signal; note: test concentration not given here
# [3] = HepG2 cell viability effects, profiling panel, calcein-AM fluorescence, 48 h, basal (AID 1164); details: higher = more signal; note: test concentration not given here
# [4] = MM1S cell viability effects, profiling panel, calcein-AM fluorescence, 48 h, basal (AID 1165); details: higher = more signal;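 note: viability of MM1S multiple myeloma cells under basal unstimulated conditions; test concentration not given here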
# [5] = basal RPMI8226 viability, no added stimulus, profiling panel, cell-based, calcein-AM fluorescence, 48 h, PK04 Diversity Set (AID 1166); details: RPMI8226 myeloma viability, higher = more signal;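 note: cells grown under basal conditions without added stimulus; test concentration not given here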
# [6] = basal HepG2 mitochondrial membrane potential changes, profiling panel, cell-based, JC-1 fluorescence, 24 h, 100 nL compound (AID 1167); details: higher = more signal; note: test concentration not given here
# [7] = basal 3T3-L1 adipocyte mitochondrial potential changes, profiling panel, cell-based, JC-1 fluorescence, 3T3-L1 adipocytes, 24 h, 100 nL compound (AID 1168); details: JC-1 mitochondrial fluorescence, higher = more signal, called active from +8 up or from −8 down; note: test concentration not given here
# [8] = basal RPMI8226 mitochondrial membrane potential changes, profiling panel, cell-based, JC-1 fluorescence, 24 h, 100 nL compound (AID 1169); details: RPMI8226 myeloma, JC-1 mitochondrial potential fluorescence, higher = more signal; note: test concentration not given here
# [9] = basal MM1S mitochondrial membrane potential changes, profiling panel, cell-based, JC-1 fluorescence, 24 h, 100 nL compound (AID 1170); details: higher = more signal; note: test concentration not given here
# [10] = A549 lung cancer cell viability effects, profiling panel, resazurin fluorescence, 24 h, PK04 Diversity Set (AID 1171); details: higher = more signal, called active from +8 up or from −8 down; note: test concentration not given here
# [11] = HepG2 liver cancer cell viability effects, profiling panel, resazurin fluorescence, 24 h, PK04 Diversity Set (AID 1172); details: higher = more signal; note: test concentration not given here
# [12] = basal S. cerevisiae growth modulation, no modifier, primary screen, OD600, strain BY4716, 24 h, basal condition (AID 1173); details: OD600, 24 h, higher = more signal, called active from +8 up or from −8 down
# [13] = MM1S myeloma cell viability, profiling panel, resazurin fluorescence, basal, 24 h, PK04 Diversity Set (AID 1174); details: higher = more signal, called active from +8 up or from −8 down;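 note: MM1S multiple myeloma cell line; test concentration not given here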
# [14] = target: Dihydroorotate dehydrogenase (quinone), mitochondrial (Plasmodium falciparum (isolate 3D7)) (UniProt Q08210); assay: PfDHODH enzyme inhibitors, primary screen, biochemical, C-terminal His tag, absorbance 600 nm (AID 1175); details: DCIP absorbance 600 nm, higher = more signal, called active from +8 up or from −8 down;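 note: recombinant parasite enzyme with a five histidine tag at its C terminus; test concentration not given here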
# [15] = P. aeruginosa biofilm formation inhibitors, primary screen, strain PAO1, LB-PBS medium, absorbance 600 nm (AID 1176); note: test concentration not given here; details: P. aeruginosa PAO1 growth/biofilm, A600, 12 h; higher = more signal
# [16] = S. cerevisiae RM11-1a growth modifiers, primary screen, strain RM11-1a, OD600, basal, 24 h (AID 1177); details: OD600, 24 h, higher = more signal, called active from +8 up or from −8 down;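 note: cultures grown under basal conditions with no added stressor; test concentration not given here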
# [17] = E. coli acrAB mutant growth effects, primary screen, E. coli filamentation inducers, strain DRC39, OD650, 24 h (AID 1178); details: higher = more signal, called active from +8 up or from −8 down;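 note: growth measured as culture turbidity by optical density at 650 nm; test concentration not given here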
# [18] = E. coli acrAB mutant growth effects, primary screen, E. coli filamentation inducers, strain DRC39, OD650, 48 h (AID 1179);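 note: screen aims at cell division blockers that make cells filament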; details: E. coli DRC39 delta-acrAB growth, higher = more signal, called active from +8 up or from −8 down
# [19] = RPMI8226 myeloma cell viability, profiling panel, resazurin fluorescence, basal, 24 h, PK04 Diversity Set (AID 1180); details: higher = more signal;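 note: RPMI8826 multiple myeloma cell line at 5000 cells per well; test concentration not given here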
# [20] = target: E3 ubiquitin-protein ligase XIAP (Homo sapiens) (UniProt P98170); assay: XIAP binders, primary screen, biophysical, small-molecule microarray, fluorescence 635 nm (AID 1181); details: small-molecule microarray binding, higher = more signal;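 note: score merges 667 nm emission and signal to noise over triplicate slides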
# Sequence of E3 ubiquitin-protein ligase XIAP (Homo sapiens) (P98170 whole entry, looked up): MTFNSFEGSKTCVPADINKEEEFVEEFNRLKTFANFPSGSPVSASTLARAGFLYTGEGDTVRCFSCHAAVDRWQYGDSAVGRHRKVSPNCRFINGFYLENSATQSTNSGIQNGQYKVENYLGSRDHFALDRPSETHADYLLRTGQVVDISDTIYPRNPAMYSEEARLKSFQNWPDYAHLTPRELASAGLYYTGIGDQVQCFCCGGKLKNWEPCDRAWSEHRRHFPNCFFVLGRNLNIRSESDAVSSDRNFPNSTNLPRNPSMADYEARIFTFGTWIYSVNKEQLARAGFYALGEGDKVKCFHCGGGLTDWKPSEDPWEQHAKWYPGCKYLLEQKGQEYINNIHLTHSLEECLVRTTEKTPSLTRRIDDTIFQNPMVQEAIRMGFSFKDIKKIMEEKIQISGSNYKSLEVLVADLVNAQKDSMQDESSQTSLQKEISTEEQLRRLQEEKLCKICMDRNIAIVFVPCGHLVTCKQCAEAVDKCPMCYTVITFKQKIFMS
# Sequence of Dihydroorotate dehydrogenase (quinone), mitochondrial (Plasmodium falciparum (isolate 3D7)) (Q08210 whole entry, looked up): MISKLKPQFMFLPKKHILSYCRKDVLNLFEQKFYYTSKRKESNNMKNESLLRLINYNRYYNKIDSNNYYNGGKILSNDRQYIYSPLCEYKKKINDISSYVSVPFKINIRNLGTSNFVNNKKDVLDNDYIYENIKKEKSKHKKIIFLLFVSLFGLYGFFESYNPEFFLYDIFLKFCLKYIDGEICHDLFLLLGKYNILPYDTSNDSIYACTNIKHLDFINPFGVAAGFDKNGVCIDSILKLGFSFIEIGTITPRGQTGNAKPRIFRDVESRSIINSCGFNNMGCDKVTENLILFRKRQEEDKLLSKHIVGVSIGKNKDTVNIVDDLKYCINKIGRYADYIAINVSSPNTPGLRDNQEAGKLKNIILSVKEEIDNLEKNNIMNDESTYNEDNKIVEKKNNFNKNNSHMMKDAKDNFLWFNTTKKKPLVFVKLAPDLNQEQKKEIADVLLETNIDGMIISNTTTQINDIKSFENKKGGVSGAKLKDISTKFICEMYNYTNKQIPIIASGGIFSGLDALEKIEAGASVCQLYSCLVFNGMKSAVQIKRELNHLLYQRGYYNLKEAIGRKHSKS
Structure (SMILES),z-score [1],z-score [2],z-score [3],z-score [4],z-score [5],z-score [6],z-score [7],z-score [8],z-score [9],z-score [10],z-score [11],z-score [12],z-score [13],composite z-score [14],z-score [15],z-score [16],z-score [17],z-score [18],z-score [19],composite z-score [20]
COCCOC(=O)N1C(=O)[C@@]2(c3cc(C#CCC(C(=O)OC)C(=O)OC)ccc31)[C@H](C(=O)NC[C@H](O)c1ccccc1)[C@H]1C(=O)O[C@H](c3ccccc3)[C@H](c3ccccc3)N1[C@@H]2c1ccc(O)cc1,0.395,0.408,1.26,-0.99,-1.74,0.126,-0.489 (inactive),-0.39,-0.491,-0.227 (inactive),0.442,1.14 (inactive),0.73 (inactive),-2.68 (inactive),1.1 (inactive),1.24 (inactive),0.35 (inactive),0.644 (inactive),-1.4,-0.096
C=CCC(OC(C)=O)[C@@H]1[C@@H](N(Cc2ccc(-c3cccc(C(F)(F)F)c3)o2)C(=O)c2cccc3ccccc23)c2cc(OCCCO)ccc2N1C(=O)Cc1ccc(OC)cc1 (stereo not given in full),0.546,0.612,0.598,-1.16,-1.76,2.32,0.0601 (inactive),-0.748,-0.0799,0.643 (inactive),0.119,-1.8 (inactive),0.0814 (inactive),-0.349 (inactive),-1.17 (inactive),-0.0592 (inactive),1.11 (inactive),0.721 (inactive),-0.189,-0.102
CCCCC(=C=CC[C@H](O)c1ccc(OCCO)cc1)C[C@H](O)COCc1ccccc1,0.218,0.516,0.528,-3.3,-0.565,-0.399,-0.379 (inactive),-0.0821,-0.244,0.449 (inactive),-0.0002,-1.36 (inactive),0.0233 (inactive),-0.624 (inactive),0.0964 (inactive),0.556 (inactive),1.05 (inactive),0.529 (inactive),0.676,0.0122
CCOC(=O)C[C@H]1[C@H](OC(=O)c2ccc(C(=O)c3ccccc3)cc2)[C@@H](NC(=O)CC(C)C)c2cc(OCCCO)ccc2N1C(=O)Cc1ccc(OC)cc1,-0.206,-0.194,-0.0232,0.467,-0.679,1.88,-0.689 (inactive),0.573,0.288,0.189 (inactive),-0.204,-0.316 (inactive),0.191 (inactive),0.166 (inactive),0.608 (inactive),0.113 (inactive),-0.445 (inactive),-0.0261 (inactive),0.0274,-0.289
CN1C(=O)C2C=CC(C(O)c3cc(C(F)(F)F)cc(C(F)(F)F)c3)N(NC(=O)OC(C)(C)C)C2C1=O (stereo not given),-1.29,-0.122,-0.938,0.319,-1.06,-1.28,1.03 (inactive),0.191,0.546,1.14 (inactive),-0.725,-0.752 (inactive),-0.117 (inactive),-0.251 (inactive),-0.379 (inactive),0.215 (inactive),-0.676 (inactive),-1.22 (inactive),0.349,0.394
CN1C=C(C(=O)OCCS(C)(=O)=O)C(C(=O)OCCS(C)(=O)=O)=CC(c2ccc(CO)cc2)=CC1c1cccs1 (stereo not given),0.574,-0.72,0.977,-1.43,-1.1,-0.963,-0.345 (inactive),-0.627,0.0752,0.458 (inactive),0.0449,-3.66 (inactive),-0.727 (inactive),-0.927 (inactive),-0.566 (inactive),-0.363 (inactive),0.0198 (inactive),-0.0834 (inactive),0.0779,0.246
[N-]=[N+]=Nc1ccccc1[C@@H]1OC(c2ccc(OCCCO)cc2)=N[C@]1(Cc1ccccc1)C(=O)NCc1ccccc1,-1.17,-0.0535,-2.13,-3.35,-3.8,-2.02,0.976 (inactive),-1.14,-2.59,-1.48 (inactive),-0.421,0.152 (inactive),-3.62 (inactive),0.613 (inactive),0.563 (inactive),0.265 (inactive),-0.324 (inactive),-0.441 (inactive),-3.62,0.338
C=CCN1C(=O)[C@@]2(O[C@@H](CCO)[C@H]([Si](C)(C)c3ccc(OC)cc3)[C@H]2C)c2cc(N3CCOC3=O)ccc21,-2.23,1.33,-4.75,-2.77,-4.38,-2.9,1.25 (inactive),-1.08,-2.3,-3.36 (inactive),-5.76,1.07 (inactive),-8.77 (active),1.58 (inactive),0.519 (inactive),4.47 (inactive),0.891 (inactive),0.231 (inactive),-6.2,-0.0807
O=C1OCC=C[C@H]2OC34C=CCN(c5ccc6ccccc6c5)C(=O)[C@H]3N(CCCCCO)C(=O)[C@@H]4[C@@H]12 (stereo not given in full),-0.381,-0.0217,-1.08,0.589,0.0725,-0.913,-0.436 (inactive),-0.0765,0.313,-1.01 (inactive),-0.658,-0.459 (inactive),-0.818 (inactive),0.28 (inactive),-0.634 (inactive),0.176 (inactive),-1.19 (inactive),-1.3 (inactive),-0.887,-0.0286
